Assay results published in the supplement of paper PMC11018630.
Structures can show the parent of a compound that is named as a salt. ± gives the standard deviation of the averaged measurements.

These molecules were tested on RDEB dermal fibroblasts EB119 (assay: day of extracellular matrix detachment from plate (days); higher = delayed detachment (less fibrotic matrix)). Conditions: compound concentration: 10 uM.
`O=C(O)CCCCCCCC(=O)O` [Azelaic acid] was tested, and the “day of extracellular matrix detachment from plate” value (“day” below) was 26.3 ± 1.1.
With `CC(C)(CO)[C@@H](O)C(=O)NCCCO` [D panthenol] the “day” value was 26 ± 1.4.
In the case of `O=C(O[C@H]1CN2CCC1CC2)N1CCc2ccccc2[C@@H]1c1ccccc1` [Solifenacin succinate], the “day” value is reported as 33.3 ± 1.1.
In the case of `CCOC(=O)[C@H]1O[C@@H]1C(=O)N[C@@H](CC(C)C)C(=O)NCCC(C)C` [Aloxistatin], the “day” value is reported as 25.
With `CCN(CCO)CCCC(C)Nc1ccnc2cc(Cl)ccc12` (centres undefined) [Hydroxychloroquine Sulfate] the “day” value was 32.
In the case of `CCCN(CCC)C(=O)C1=Cc2ccc(-c3ccc(C(=O)N4CCCC4)cc3)cc2N=C(N)C1` [Motolimod (VTX-2337)], the “day” value is reported as 26 ± 1.4.
In the case of `Nc1nc(NC2CC2)c2ncn([C@H]3C=C[C@@H](CO)C3)c2n1` [Abacavir sulfate], the “day” value is reported as 27.
For `OC(c1cc(C(F)(F)F)nc2c(C(F)(F)F)cccc12)C1CCCCN1` (centres undefined) [Mefloquine HCl], the “day” value was 39.
In the case of `COCCCOc1ccnc(C[S+]([O-])c2nc3ccccc3[nH]2)c1C` (centres undefined) [Rebeprazole sodium], the “day” value is reported as 25.
